Screens: PubChem BioAssay, several laboratories
Most compounds without a hit are left out; they make up all but 0.88% or so of the library.
FXIIa mix inh = blocks human factor XIIa in pooled compound mixtures; P00748; purified FXIIa, fluorogenic substrate; inhibition, % at 5 µM; 62,000 tested, 0.2% active;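 further: 0% = enzyme without compound and 100% = no enzyme blank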
Her2 expr inh = lowers expression of human Her2 kinase; AID 645; HER2 level % of control, % at 10 µM; 65,000 tested, 0.69% active; SKBR-3 HER2 protein level, AlphaScreen, 18-24 h; hits give low values; P04626;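 active means HER2 level under 5% of the carrier-only control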;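 further: 100% = DMSO carrier and 0% = 500 nM PU-H71 HSP90 inhibitor; lower value means stronger loss of Her2 protein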
Target sequence (P04626 whole entry, looked up): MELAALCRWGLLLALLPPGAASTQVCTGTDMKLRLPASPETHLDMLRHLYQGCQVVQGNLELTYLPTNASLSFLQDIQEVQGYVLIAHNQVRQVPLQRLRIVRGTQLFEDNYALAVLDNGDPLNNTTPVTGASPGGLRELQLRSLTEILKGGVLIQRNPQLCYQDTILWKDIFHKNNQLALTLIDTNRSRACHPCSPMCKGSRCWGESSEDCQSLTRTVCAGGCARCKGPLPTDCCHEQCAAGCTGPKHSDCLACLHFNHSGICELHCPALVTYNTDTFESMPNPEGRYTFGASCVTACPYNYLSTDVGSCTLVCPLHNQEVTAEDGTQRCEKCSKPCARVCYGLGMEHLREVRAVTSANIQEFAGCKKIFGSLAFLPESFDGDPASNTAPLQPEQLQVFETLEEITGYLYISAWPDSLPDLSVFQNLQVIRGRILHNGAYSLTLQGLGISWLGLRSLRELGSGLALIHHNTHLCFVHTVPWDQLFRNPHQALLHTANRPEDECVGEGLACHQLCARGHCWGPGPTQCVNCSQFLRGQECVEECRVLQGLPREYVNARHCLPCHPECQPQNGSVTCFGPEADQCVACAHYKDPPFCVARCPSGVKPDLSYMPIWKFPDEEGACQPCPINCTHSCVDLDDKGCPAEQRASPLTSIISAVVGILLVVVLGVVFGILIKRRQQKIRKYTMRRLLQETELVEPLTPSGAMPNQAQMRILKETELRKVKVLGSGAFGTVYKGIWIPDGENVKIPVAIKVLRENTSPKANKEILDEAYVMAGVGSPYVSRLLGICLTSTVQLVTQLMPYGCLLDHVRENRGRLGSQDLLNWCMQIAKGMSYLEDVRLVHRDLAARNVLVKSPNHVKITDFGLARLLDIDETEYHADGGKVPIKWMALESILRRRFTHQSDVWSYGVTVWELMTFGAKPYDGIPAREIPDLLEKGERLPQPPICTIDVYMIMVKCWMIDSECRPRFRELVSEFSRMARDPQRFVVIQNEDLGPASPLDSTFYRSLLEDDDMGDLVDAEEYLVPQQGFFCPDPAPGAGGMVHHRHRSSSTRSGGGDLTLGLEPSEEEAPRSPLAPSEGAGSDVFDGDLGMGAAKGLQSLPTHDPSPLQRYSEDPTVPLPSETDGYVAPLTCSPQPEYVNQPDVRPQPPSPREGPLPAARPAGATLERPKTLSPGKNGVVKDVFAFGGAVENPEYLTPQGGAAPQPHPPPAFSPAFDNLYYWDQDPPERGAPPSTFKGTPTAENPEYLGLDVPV
MT1-MMP txn act = MT1-MMP promoter transcription activation. HT1080 MT1-MMP promoter luciferase reporter, luminescence, overnight; hits give high values. activation factor at 10 µM. 86,000 tested, 0.16% active. AID 750;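 active means activation factor of at least 2 for MT1-MMP transcription at 10 µM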
FXIa mix inh = blocks human factor XIa in pooled compound mixtures | inhibition, % at 5 µM | purified FXIa, fluorogenic substrate | P03951 | 62,000 tested, 0.19% active;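 further: each value is inhibition by a whole ten-compound pool holding the compound; 0% = enzyme with no mixture and 100% = wells lacking enzyme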
* = called active by the depositor; nt = not tested or not shown. Unless noted, no stated cut-off is given here; in the data, active means inhibition above about 20% (passing the limit was not always enough); inactive means the rest.

SMILES | FXIIa mix inh | Her2 expr inh | MT1-MMP txn act | FXIa mix inh
CCC[C@@H]1C[C@@]1(CCC)C(NC(=O)c1ccco1)c1ccc(Cl)cc1 (some centres not stated) | nt | nt | 1.1 | nt
CCOc1ccc(N2C(=O)CC(Sc3nc(C)cc(C)c3C#N)C2=O)cc1 (configuration not stated) | -16 | -9.9* | 1.2 | 1
COc1ccc(C(=O)n2nc(C)cc2Nc2ccccc2)cc1 | nt | nt | 2.1* | nt
CC1CCN(S(=O)(=O)c2ccc3c(c2)C(=NO)c2cc(S(=O)(=O)N4CCC(C)CC4)ccc2-3)CC1 | nt | nt | 1.6 | nt
CN(C)c1oc(-c2ccc(OCc3ccccc3)cc2)nc1C#N | 6 | 93 | 1.6 | 23*
CCC1=C2CC[C@H]3C(=O)N(C)C(=O)[C@H]3[C@H]2[C@@]2(Cc3ccccc3)C(=NCC3CC3)OC(=O)N2C1=O | nt | nt | 1.3 | nt
CN(C)S(=O)(=O)Nc1ccc2c(c1)OCO2 | 1 | 128 | 1.1 | 24*
COC(=O)c1ccc(C(NC(=O)OCc2ccccc2)/C(=C/[C@@H](C)C(=O)NCc2cc(F)cc(F)c2)c2cccnc2)cc1 (some centres not stated) | nt | nt | 1.3 | nt
CC(=O)N1CC=CC1(CC(C)C)C(=O)NCC1CC1 (configuration not stated) | nt | nt | 1 | nt
CCOC(=O)C1=C(C)N(CCCCCC(=O)O)C(=O)NC1c1ccccc1OC(=O)c1cccs1 (configuration not stated) | nt | nt | 1.1 | nt
O=c1cc(-c2ccccc2)[nH][nH]1 | nt | nt | 1.3 | nt
CCn1c(SCC(=O)N2CCOCC2)nc2sc3c(c2c1=O)CCCC3 | nt | 78 | 1 | nt
Cc1ccc(-c2csc3ncnc(Sc4nnc(CN5CCCCCC5=O)o4)c23)cc1 | 3 | -25* | nt | -6
COc1ccccc1C(CC(=O)Nc1nccs1)c1ccco1 (configuration not stated) | 10 | -17* | 1.2 | 9
NC(=O)c1ccccc1NC(=O)CN1CCOCC1 | 11 | 106 | 1.1 | 20*
C[C@@]1(C(NC(=O)c2ccccc2)c2ccc(-c3ccccc3)cc2)C[C@H]1C1CCCCC1 (some centres not stated) | nt | nt | 1.1 | nt
CCOC(=O)C1Cc2c([nH]c3ccccc23)C(C)N1 (configuration not stated) | -3 | 60 | 1 | 2
CS(=O)(=O)c1ncc(Cl)c(C(=O)Nc2ccc(N3CCOCC3)cc2)n1 | 2 | -1.6* | 1 | 4
COC(=O)[C@@]1(Cc2ccccc2)[C@H]2c3cc(C(=O)N(C)C)n(Cc4nc5ccccc5[nH]4)c3C[C@H]2CN1C(=O)c1ccccc1 | nt | nt | 1.1 | nt
CCOC(=O)C1C(c2ccccc2Cl)NC(=O)N(C)C1(O)C(F)(F)F (configuration not stated) | 3 | -28* | 1 | -6
CCOC(=O)N1CCC(NC(=O)C2CCCN(Cc3nc(-c4cccc(Cl)c4)oc3C)C2)CC1 (configuration not stated) | 1 | 74 | nt | 21*
C[C@@H](C(=O)N[C@@H](CO)Cc1ccccc1)[C@@H]1C[C@@]1(C)[C@@H](NC(=O)OCc1ccccc1)c1ccccc1 | nt | nt | 1.2 | nt
COc1ccc(S(=O)(=O)Nc2ccccc2C(F)(F)F)cc1 | 1 | 109 | 1 | -1
COC(=O)[C@@]1(Cc2ccc(OC)cc2)[C@H]2c3cc(C(=O)N(C)C)n(Cc4ccc(O)c(OC)c4)c3C[C@H]2CN1C(=O)c1ccccc1 | nt | nt | 1.1 | nt
COC(=O)c1ccc(C(NC(=O)OCc2ccccc2)/C(F)=C/[C@@H](C)C(=O)N[C@@H](CO)Cc2ccccc2)cc1 (some centres not stated) | nt | nt | 1.1 | nt
SMILES | FXIIa mix inh | Her2 expr inh | MT1-MMP txn act | FXIa mix inh
Cc1cc(C)n(CCc2nc3c4ccccc4nc(SCc4ccc(C#N)cc4)n3n2)n1 | 26* | 116 | 1.1 | 6
Cc1nc(CC(=O)c2ccc(O)cc2O)cs1 | nt | nt | 1.3 | nt
C=C(C)COc1ccc(-c2n[nH]c(C)c2Oc2ccccc2OC)c(O)c1 | 11 | -6.3* | 1.2 | 2
CC(C)c1nnc(NC(=O)CCS(=O)(=O)c2nc(-c3cccs3)cc(C(F)(F)F)n2)s1 | 0 | -19* | 1 | -2
CCC1=C2CC[C@H]3C(=O)N(CC(=O)OC)C(=O)[C@H]3[C@H]2[C@@]2(C)C(=NCCc3c[nH]c4ccccc34)OC(=O)N2C1=O | nt | nt | 1.1 | nt
C[C@@H]1C=C[C@](Cc2ccccc2)(C(=O)NCCCNc2ncc(C(F)(F)F)cc2Cl)N1C(=O)c1ccccc1 | nt | nt | 1.4 | nt
C=C(C)COc1ccc(-c2[nH]ncc2Oc2ccccc2OCC)c(O)c1 | 3 | -17* | 1.2 | -2
CC(C)N(Cc1nc(-c2ccccc2)no1)C(=O)CN1C(=O)c2ccccc2C1=O | -17 | -19* | 1 | -2
Cc1ccc(Nc2nc(C(=O)NCc3ccco3)cs2)cc1 | -2 | 82 | 1.2 | 4
COC(=O)c1ccc(C(NC(=O)OCc2ccccc2)/C(C)=C/[C@@H](C)C(=O)NCCc2c[nH]c3ccc(OC)cc23)cc1 (some centres not stated) | nt | nt | 1.1 | nt
Cn1c(=O)n(C)c2cc(C(N)=O)ccc21 | 32* | 91 | 1 | 2
CCC1=C2CC[C@H]3C(=O)N(C)C(=O)[C@H]3[C@H]2[C@@]2(C)C(=NCc3ccccc3)OC(=O)N2C1=O | nt | nt | 1.1 | nt
COc1ccc(C2CC(=O)C(C=NCCN3CCN(C(C)=O)CC3)=C(O)C2)cc1OC (configuration not stated) | 4 | 125 | 1.1 | 7
CCOc1ccc(S(=O)(=O)N(CC(=O)O)c2ccc(C)cc2)cc1 | 48* | 116 | 1.2 | -1
CCn1c(SCC(=O)N2c3ccccc3CCc3ccccc32)nc2c1c(=O)n(C)c(=O)n2C | -6 | -3.2* | 0.9 | -2
COc1ccc(-c2nnc3n2N=C(c2ccccc2)CS3)cc1OC | 32* | 16 | 1.1 | 5
Cc1nnc(N2CCN(c3ccccc3)CC2)c2nn(-c3ccccc3F)c(C)c12 | nt | nt | 1 | nt
COc1ccc(C2CC(=O)C(C=NCCO)=C(O)C2)cc1OC (configuration not stated) | 3 | -28* | 1.1 | 5
CCC1=C2CC[C@H]3C(=O)N(CC)C(=O)[C@H]3[C@H]2[C@@]2(Cc3ccccc3)C(=O)N(CC3CC3)C(=O)N2C1=O | nt | nt | 1.1 | nt
CCOc1cc(C(=O)CSc2nnc(CNc3ccc(Cl)cc3)o2)ccc1NC(=O)CC | -18 | -22* | 1.2 | -2
CCC/C=C(\CCC)C(NC(=O)c1ccco1)c1ccc(C(=O)OC)cc1 (configuration not stated) | nt | nt | 1 | nt
CCN(CC)c1ccc(-c2nn3c(-c4n[nH]c5c4CCC5)nnc3s2)cc1 | 9 | -29* | 0.7 | -5
O=C(CSc1nc(-c2ccccc2)c(-c2ccccc2)[nH]1)N1CCN(S(=O)(=O)c2ccccc2)CC1 | nt | nt | 1.1 | nt
CCC(=O)Nc1nc2cc(OC)ccc2s1 | 6 | 95 | 1.6 | 2
COC(=O)c1ccc(C(NC(=O)OCc2ccccc2)/C(C)=C/[C@@H](C)C(=O)NCCO)cc1 (some centres not stated) | nt | nt | 1 | nt
CCOc1ccc(N2C(=O)CC(N)C2=O)cc1 (configuration not stated) | nt | 153 | 0.9 | nt
COc1ccc(Nc2nc(N3CCCC3)c3ccccc3n2)cc1 | 14 | -5.6* | 0.8 | 3
